# Data as given in PubChem BioAssay (NCATS).
# Records with an inconclusive call do not appear. Calls of active or inactive are those of the source. Unless noted, the call rests on the fitted dose curve.
# Assays:
# [1] = target: Glucocorticoid receptor (Homo sapiens) (UniProt P04150); assay: qHTS assay for small molecule agonists of glucocorticoid receptor signaling (AID 588532; active means well fitted curve in the direction sought with a large enough effect in the signal ratio, with a control signal flat; the % refers to the signal ratio;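 further: 100% = dexamethasone at 0.1 µM and 0% = DMSO only wells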); conditions: HeLa MMTV-bla, beta-lactamase ratio, agonist, 18 h; activation: stronger effect = higher value, percent of dexamethasone control, DMSO zero
# Outline: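 Titration series, up to 92 uM, applied to GRE-bla HeLa cells for 18 h at 37 C. Detection by CCF4 FRET substrate after 2 h at RT.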
# [2] = qHTS assay for small molecule antagonists of peroxisome proliferator-activated receptor delta signaling (AID 588535; active means well fitted inhibition curve with a large enough effect in the signal ratio, with a control signal flat, not every such curve was filed as active; the % refers to the signal ratio;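 on max response: cells co-treated with a PPAR-delta agonist as stimulator during compound exposure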); conditions: HEK293T PPARd-UAS-bla, beta-lactamase FRET ratio, 18 h; 460 nm channel
# Outline: (§1)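 Reporter: UAS-bla under PPAR-delta response element, HEK293T host. Medium: 2% charcoal/dextran FBS. Dosing: titration, 18 hrs, 37 C. Detection: CCF4, 2 hrs RT, 405 ex/460 and 530 em.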
# [3] = target: Peroxisome proliferator-activated receptor delta (Homo sapiens) (UniProt Q03181); assay: as above
# Outline: as §1
# [4] = target: Peroxisome proliferator-activated receptor gamma (Homo sapiens) (UniProt P37231); assay: qHTS assay for small molecule antagonists of peroxisome proliferator-activated receptor gamma signaling (AID 588537; active means well fitted inhibition curve with a large enough effect in the signal ratio, with a control signal flat, not every such curve was filed as active; the % refers to the signal ratio;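 further: reporter cells co-stimulated with 50 nM rosiglitazone agonist during compound treatment; % of control where 0% means no effect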)
# Outline: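 We seeded GeneBLAzer HEK293 reporter cells at 3000 per well, allowed 6-6.5 h attachment at 37 C, then co-treated with test compound titrations and 50 nM rosiglitazone overnight (16 h). Inhibition was quantified from 460/530 nm emission ratios.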
# [5] = target: Thyroid hormone receptor beta (Homo sapiens) (UniProt P10828); assay: qHTS assay for small molecule antagonists of thyroid hormone receptor beta signaling (AID 588547; active means well fitted inhibition curve with a large enough effect in the signal ratio, with a control signal flat, not every such curve was filed as active; the % refers to the signal ratio;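 further: cells stimulated with 0.4 nM T3 agonist during compound exposure; series mostly up to about 77 µM; on the % scale 0 is the no-effect control and ±100 the full control effect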); conditions: TR-UAS-bla HEK293, beta-lactamase ratio, antagonist mode, 18 h
# Outline: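 TR-UAS-bla GripTite HEK293 cells in 2% charcoal/dextran FBS medium were preincubated 4 h at 37 C, given compound (0.59 nM to 92 uM) plus 0.4 nM T3 (final) for 18 h, then CCF4 for 2 h at RT; Hill fit gave IC50.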
# [6] = target: Androgen receptor (Homo sapiens) (UniProt P10275); assay: qHTS assay for small molecule agonists of androgen receptor signaling (AID 588515; active means well fitted curve in the direction sought with a large enough effect in the signal ratio, with a control signal flat; the % refers to the signal ratio; further: on the % scale 0 is the no-effect control and ±100 the full control effect); conditions: AR-UAS-bla HEK293, beta-lactamase ratio, agonist 16 h; stronger effect = higher value
# Outline: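 EC50 and efficacy came from Hill fits of titrations (up to 92 uM) normalized to 30 nM R1881 as 100% and DMSO as 0%. Compound exposure was 16 h at 37 C on AR-UAS-bla HEK293 cells, with a 405/460/530 nm CCF4 fluorescence read.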
# [7] = target: Bile acid receptor (Homo sapiens) (UniProt Q96RI1); assay: qHTS assay for small molecule agonists of farnesoid X receptor signaling (AID 588527); conditions: HEK293T FXR-UAS-bla, beta-lactamase ratio, 16 h; activation: stronger effect = higher value;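 further: series mostly up to about 77 µM; 0% = vehicle basal and 100% = reference agonist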
# Outline: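 FXR-UAS-bla HEK293T, 10% dialyzed FBS; cpds up to 92 uM titration, 16 h 37 C; CCF4 dye 2 h RT; fluorescence. Normalized to chenodeoxycholic acid 100 uM (100%) and DMSO (0%); Hill fit gives EC50, efficacy.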
# [8] = qHTS assay for small molecule agonists of the antioxidant response element (ARE) signaling pathway (AID 651741; active means well fitted activation curve with a large enough effect in the signal ratio; the % refers to the signal ratio; further: potency means the concentration at half of the fitted maximal effect; on activation: % of control where 0% means no effect)
# Outline: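 Compounds in DMSO are pinned onto HepG2 ARE-bla cells (2,000/well) that were preincubated 5 h; plates stay 16 h at 37 C, then beta-lactamase activity is detected with LiveBLAzer B/G substrate by fluorescence.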
# [9] = qHTS assay for small molecule activators of the human pregnane X receptor (PXR) signaling pathway (AID 720659; call rule not given here; further: 0% is about no effect)
# [10] = target: Androgen receptor (Homo sapiens) (UniProt P10275); assay: qHTS assay for small molecule antagonists of androgen receptor signaling (AID 588516; active means well fitted curve in the direction sought with a large enough effect in the signal ratio, with a control signal flat, not every such curve was filed as active; the % refers to the signal ratio; further: on the % scale 0 is the no-effect control and ±100 the full control effect)
# Outline: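 Compounds tested in titration against 10 nM R1881 in AR-responsive bla reporter HEK 293 cells; CCF4 fluorescence (460/530 nm) after 16 h exposure gave IC50 and efficacy.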
# [11] = target: Bile acid receptor (Homo sapiens) (UniProt Q96RI1); assay: qHTS assay for small molecule antagonists of farnesoid X receptor signaling (AID 588526); further: on the % scale 0 is the no-effect control and ±100 the full control effect
# Outline: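 Concentration-response titrations were fitted to the Hill equation for half-maximal inhibition and maximal response, with data normalised to 50 uM chenodeoxycholic acid and DMSO control wells. Cells: FXR-UAS-bla HEK293T, dialyzed FBS.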
# [12] = target: Glucocorticoid receptor (Homo sapiens) (UniProt P04150); assay: qHTS assay for small molecule antagonists of glucocorticoid receptor signaling (AID 588533; active means well fitted inhibition curve with a large enough effect in the signal ratio, with a control signal flat, not every such curve was filed as active; the % refers to the signal ratio)
# Outline: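 Antagonist-mode qHTS: compound titrations added to GRE-bla HeLa cells, then dexamethasone 2 nM final; 18 h, 37 C. CCF4 FRET fluorescence normalized to dexamethasone and DMSO; IC50 from Hill fit.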
# Chain of Thyroid hormone receptor beta (Homo sapiens) (P10828 whole entry, looked up): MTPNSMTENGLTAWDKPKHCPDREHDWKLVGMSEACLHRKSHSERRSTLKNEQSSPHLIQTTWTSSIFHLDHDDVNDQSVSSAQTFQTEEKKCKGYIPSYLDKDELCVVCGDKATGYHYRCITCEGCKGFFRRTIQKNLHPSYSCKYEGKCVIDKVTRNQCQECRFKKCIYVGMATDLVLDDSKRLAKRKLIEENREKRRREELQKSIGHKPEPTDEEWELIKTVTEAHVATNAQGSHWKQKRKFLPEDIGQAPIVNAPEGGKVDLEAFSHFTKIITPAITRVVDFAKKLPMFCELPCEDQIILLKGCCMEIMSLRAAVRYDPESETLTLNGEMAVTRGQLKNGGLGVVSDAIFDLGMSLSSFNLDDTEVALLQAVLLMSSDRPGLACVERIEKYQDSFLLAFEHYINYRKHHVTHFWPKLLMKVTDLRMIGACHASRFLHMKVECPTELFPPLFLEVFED
# Chain of Bile acid receptor (Homo sapiens) (Q96RI1 whole entry, looked up): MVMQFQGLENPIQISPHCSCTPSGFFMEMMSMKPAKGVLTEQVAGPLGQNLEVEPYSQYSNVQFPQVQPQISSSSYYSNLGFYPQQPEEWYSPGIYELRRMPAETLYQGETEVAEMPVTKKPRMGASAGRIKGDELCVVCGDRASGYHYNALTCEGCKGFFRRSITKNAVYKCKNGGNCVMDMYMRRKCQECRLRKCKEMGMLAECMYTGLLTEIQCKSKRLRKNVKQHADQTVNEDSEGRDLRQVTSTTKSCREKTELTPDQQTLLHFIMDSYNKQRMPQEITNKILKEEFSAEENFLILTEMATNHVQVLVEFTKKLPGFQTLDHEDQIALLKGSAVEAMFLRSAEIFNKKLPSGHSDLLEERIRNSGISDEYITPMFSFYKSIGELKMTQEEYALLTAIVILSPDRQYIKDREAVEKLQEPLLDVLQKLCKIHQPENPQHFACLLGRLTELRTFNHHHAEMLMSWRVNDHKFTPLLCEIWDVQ
# Chain of Glucocorticoid receptor (Homo sapiens) (P04150 whole entry, looked up): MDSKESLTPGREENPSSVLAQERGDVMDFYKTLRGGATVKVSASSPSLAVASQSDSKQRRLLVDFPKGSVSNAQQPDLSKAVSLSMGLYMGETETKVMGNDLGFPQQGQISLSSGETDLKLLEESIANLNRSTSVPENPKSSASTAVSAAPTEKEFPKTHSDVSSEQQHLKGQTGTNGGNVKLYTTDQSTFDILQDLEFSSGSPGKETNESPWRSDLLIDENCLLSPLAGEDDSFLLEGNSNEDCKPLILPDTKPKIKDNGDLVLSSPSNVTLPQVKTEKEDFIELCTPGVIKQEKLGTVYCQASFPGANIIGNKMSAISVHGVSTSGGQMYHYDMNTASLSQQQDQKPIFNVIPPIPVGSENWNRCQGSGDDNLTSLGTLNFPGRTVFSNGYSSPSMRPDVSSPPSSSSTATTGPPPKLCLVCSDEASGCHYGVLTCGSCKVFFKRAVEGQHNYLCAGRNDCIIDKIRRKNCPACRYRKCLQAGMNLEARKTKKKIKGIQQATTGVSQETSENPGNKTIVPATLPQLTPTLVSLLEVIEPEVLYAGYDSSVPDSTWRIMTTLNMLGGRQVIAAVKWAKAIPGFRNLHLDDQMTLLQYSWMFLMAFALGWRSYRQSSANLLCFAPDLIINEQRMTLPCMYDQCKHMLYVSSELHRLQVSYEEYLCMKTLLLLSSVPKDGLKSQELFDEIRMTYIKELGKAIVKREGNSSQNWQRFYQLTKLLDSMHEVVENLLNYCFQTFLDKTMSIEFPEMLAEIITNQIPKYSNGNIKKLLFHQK
# Chain of Peroxisome proliferator-activated receptor delta (Homo sapiens) (Q03181 whole entry, looked up): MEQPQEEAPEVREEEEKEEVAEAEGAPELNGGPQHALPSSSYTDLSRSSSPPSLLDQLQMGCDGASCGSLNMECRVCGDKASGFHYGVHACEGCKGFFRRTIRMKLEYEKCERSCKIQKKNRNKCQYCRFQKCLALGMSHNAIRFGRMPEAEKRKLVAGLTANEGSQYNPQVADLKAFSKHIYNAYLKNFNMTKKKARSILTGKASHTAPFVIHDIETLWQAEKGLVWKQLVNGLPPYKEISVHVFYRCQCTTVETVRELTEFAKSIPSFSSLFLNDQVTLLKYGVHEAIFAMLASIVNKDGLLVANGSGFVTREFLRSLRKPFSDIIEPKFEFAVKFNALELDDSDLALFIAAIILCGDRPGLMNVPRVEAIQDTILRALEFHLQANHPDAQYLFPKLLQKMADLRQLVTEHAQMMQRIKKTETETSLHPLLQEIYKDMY
# Chain of Androgen receptor (Homo sapiens) (P10275 whole entry, looked up): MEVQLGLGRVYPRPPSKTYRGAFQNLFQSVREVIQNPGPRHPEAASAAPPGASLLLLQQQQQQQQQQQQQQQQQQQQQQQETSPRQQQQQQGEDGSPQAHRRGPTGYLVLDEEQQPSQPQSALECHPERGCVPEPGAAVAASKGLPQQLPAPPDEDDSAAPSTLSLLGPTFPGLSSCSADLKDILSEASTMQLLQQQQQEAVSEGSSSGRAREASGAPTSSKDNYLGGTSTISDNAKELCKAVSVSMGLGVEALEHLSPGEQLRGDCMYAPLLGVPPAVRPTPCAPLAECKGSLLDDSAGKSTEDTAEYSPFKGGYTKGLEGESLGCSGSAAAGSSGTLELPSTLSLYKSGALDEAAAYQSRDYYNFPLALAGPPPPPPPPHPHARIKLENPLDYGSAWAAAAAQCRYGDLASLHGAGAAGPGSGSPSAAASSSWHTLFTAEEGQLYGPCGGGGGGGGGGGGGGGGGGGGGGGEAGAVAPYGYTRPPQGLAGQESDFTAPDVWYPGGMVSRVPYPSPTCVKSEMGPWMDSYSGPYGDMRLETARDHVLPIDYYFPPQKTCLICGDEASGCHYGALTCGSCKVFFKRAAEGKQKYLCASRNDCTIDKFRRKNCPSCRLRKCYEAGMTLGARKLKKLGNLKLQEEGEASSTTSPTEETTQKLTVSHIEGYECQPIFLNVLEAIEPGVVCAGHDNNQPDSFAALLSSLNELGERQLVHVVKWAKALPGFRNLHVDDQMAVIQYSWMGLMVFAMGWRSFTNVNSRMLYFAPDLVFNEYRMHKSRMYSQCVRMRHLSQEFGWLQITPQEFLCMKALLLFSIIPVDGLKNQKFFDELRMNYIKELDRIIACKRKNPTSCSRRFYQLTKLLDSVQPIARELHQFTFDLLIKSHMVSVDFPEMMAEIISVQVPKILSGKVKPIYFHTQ
# Chain of Peroxisome proliferator-activated receptor gamma (Homo sapiens) (P37231 whole entry, looked up): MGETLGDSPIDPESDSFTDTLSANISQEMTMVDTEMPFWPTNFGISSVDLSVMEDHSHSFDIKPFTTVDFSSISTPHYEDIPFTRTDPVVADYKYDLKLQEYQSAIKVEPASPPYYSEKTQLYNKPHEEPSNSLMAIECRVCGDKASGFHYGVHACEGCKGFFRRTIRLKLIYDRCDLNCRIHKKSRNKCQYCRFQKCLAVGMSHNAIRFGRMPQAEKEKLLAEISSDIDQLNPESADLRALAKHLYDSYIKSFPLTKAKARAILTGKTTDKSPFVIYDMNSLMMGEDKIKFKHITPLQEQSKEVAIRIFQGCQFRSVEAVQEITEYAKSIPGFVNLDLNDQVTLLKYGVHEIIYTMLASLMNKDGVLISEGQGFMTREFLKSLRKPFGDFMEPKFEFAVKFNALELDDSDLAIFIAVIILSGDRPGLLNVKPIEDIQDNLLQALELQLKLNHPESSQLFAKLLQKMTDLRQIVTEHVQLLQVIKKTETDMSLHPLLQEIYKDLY
smiles,measurement,setting,value
Cn1cc(-c2ccccc2)c(=O)c(-c2cccc(C(F)(F)F)c2)c1,activation,[1],-15.3% (inactive)
same,max response,[2],16.9%
same,Potency,[3],inactive
same,Potency,[4],inactive
same,activity change % (negative = inhibition),[5],1.65% (inactive)
O=P(OCC(Br)CBr)(OCC(Br)CBr)OCC(Br)CBr (stereo not drawn),activation,[6],-12.7% (inactive)
same,activation,[7],0.554% (inactive)
same,max response,[2],-17.7%
same,Potency,[3],inactive
same,activity change % (negative = inhibition),[5],-25.3% (inactive)
same,Potency,[8],15.4 µM (active)
CC(C)(c1ccccc1)c1cc(-n2nc3ccccc3n2)c(O)c(C(C)(C)c2ccccc2)c1,activation,[1],-6.85% (inactive)
same,max response,[2],10.7%
same,Potency,[3],inactive
same,Potency,[4],inactive
same,Potency,[8],61.1 µM (active)
same,outcome,[9],inactive
COP(=O)(OC)O/C(C)=C/C(=O)N(C)C,max response,[2],-17.4%
same,Potency,[3],inactive
same,outcome,[9],inactive
CNC(=O)O/N=C(\SC)C(=O)N(C)C,activation,[6],-0.759% (inactive)
same,Potency,[10],inactive
same,max response,[2],22.2%
same,Potency,[3],inactive
same,activity change % (negative = inhibition),[5],0.203% (inactive)
same,outcome,[9],inactive
CCNP(=S)(OC)O/C(C)=C/C(=O)OC(C)C (stereo not drawn),activation,[1],-6.1% (inactive)
C=C(C)CN(CC)c1c([N+](=O)[O-])cc(C(F)(F)F)cc1[N+](=O)[O-],activation,[1],1.61% (inactive)
same,max response,[2],5.96%
same,Potency,[3],inactive
CCSC(C)CC1CC(=O)C(/C(CC)=N/OC/C=C/Cl)=C(O)C1 (stereo not drawn),activation,[6],3.31% (inactive)
same,Potency,[11],inactive
same,activation,[7],0.0799% (inactive)
same,activation,[1],-3.59% (inactive)
same,max response,[2],62.4%
same,Potency,[3],inactive
same,activity change % (negative = inhibition),[5],-26.3% (inactive)
Clc1ccccc1-c1nnc(-c2ccccc2Cl)nn1,max response,[2],-44.7%
same,Potency,[3],inactive
same,Potency,[4],inactive
CNC(=O)/C=C(\C)OP(=O)(OC)OC,Potency,[11],inactive
same,activation,[7],6.76% (inactive)
same,activation,[1],-1.15% (inactive)
same,max response,[2],32.8%
same,Potency,[3],inactive
same,Potency,[4],inactive
same,activity change % (negative = inhibition),[5],-12.7% (inactive)
same,Potency,[8],inactive
CS(=O)(=O)c1cc(C(F)(F)F)ccc1C(=O)c1cnoc1C1CC1,activation,[1],11.4% (inactive)
same,max response,[2],51.3%
same,Potency,[3],inactive
same,Potency,[4],inactive
OC(Cn1cncn1)(c1ccc(F)cc1)c1ccccc1F (stereo not drawn),Potency,[8],inactive
same,outcome,[9],inactive
CCSCc1ccccc1OC(=O)NC,Potency,[11],inactive
same,activation,[7],3.09% (inactive)
same,Potency,[12],inactive
same,Potency,[4],inactive
same,activity change % (negative = inhibition),[5],-8.58% (inactive)
CCOP(=O)(OCC)SCCSCC,Potency,[4],inactive
same,activity change % (negative = inhibition),[5],-4.38% (inactive)
same,outcome,[9],inactive
CCOP(=S)(NC(C)C)Oc1ccccc1C(=O)OC(C)C (stereo not drawn),activation,[7],8.84% (inactive)
same,activation,[1],-0.106% (inactive)
same,max response,[2],-3.59%
same,Potency,[3],inactive
same,Potency,[4],inactive
same,activity change % (negative = inhibition),[5],1.38% (inactive)
same,Potency,[8],inactive
CC1(c2ccc(Oc3ccccc3)cc2)OC(=O)N(Nc2ccccc2)C1=O (stereo not drawn),activation,[7],4.14% (inactive)
COc1cnc(OC)n2nc(NS(=O)(=O)c3c(OCC(F)F)cccc3C(F)(F)F)nc12,outcome,[9],inactive
O=P(O)(O)CN(CP(=O)(O)O)CP(=O)(O)O,activation,[1],4.25% (inactive)
same,Potency,[12],inactive
same,max response,[2],1.59%
same,Potency,[3],inactive
same,Potency,[4],inactive
same,activity change % (negative = inhibition),[5],-9.36% (inactive)
same,outcome,[9],inactive
